TcdB inh – TcdB glycohydrolase inhibition; AID 652162; actives 0.24% (n = 350,000); TcdB glycohydrolase enzymatic assay, plate reader; P18177; inhibition, % at 9.99 µM; in the data active = inhibition above about 10%
PrPC TRFRET – reduces human prion protein on the cell surface | cell surface PrPC, TR-FRET read-out | inhibition, % at 13.8 µM | actives 0.43% (n = 370,000) | AID 720596; in the data active = inhibition above about 24%
VHR inh abs – inhibitors of human VHR1 phosphatase (DUSP3); actives 0.52% (n = 290,000); P51452; AID 1654; recombinant VHR phosphatase, pNPP absorbance; inhibition, % at 13.3 µM; in the data active = inhibition above about 50%
Each line names hits and unclear results; the compound was inactive in the other large screens. Compounds with a hit are over-represented: about 0.82% of the library has one in this group of screens.

O=C(N[C@H]1C=C[C@H](CC(=O)N2CCCCC2)O[C@H]1CO)c1ccccn1	none (no result: PrPC TRFRET, VHR inh abs)
O=C(COc1ccc(/C=N/NC(=O)c2ccc(O)cc2)cc1)Nc1cccc([N+](=O)[O-])c1	TcdB inh 15
C[C@@H]1CN([C@@H](C)CO)S(=O)(=O)c2ccc(C#CC3CC3)cc2O[C@H]1CN(C)Cc1cccc(F)c1	none (no result: PrPC TRFRET, VHR inh abs)
Cc1ccccc1CS(=O)(=O)Cc1ccc(C(=O)N2CCC3(CC2)OCCO3)o1	VHR inh abs 51
CNC(=S)N/N=C(\C)c1ccc(C(C)(C)C)cc1	VHR inh abs 60 (no result: TcdB inh)
C[C@@H]1CN([C@@H](C)CO)C(=O)c2cc(NC(=O)C3CCCCC3)ccc2O[C@@H]1CN(C)C(=O)Nc1ccc(C(F)(F)F)cc1	none (no result: PrPC TRFRET, VHR inh abs)
CCN1C(=O)CC(N2CCN(c3ccc(C(=O)c4ccccc4)cc3)CC2)C1=O (configuration not stated)	VHR inh abs 57 (no result: TcdB inh)
Clc1cccc(-c2ccc(/C=N/n3cnnc3)o2)c1Cl	none
COc1ccc(-c2cc(-c3ccccc3)nc(NN)n2)cc1OC	VHR inh abs 54
O=C(NCC1CCCO1)C1CCCN(S(=O)(=O)c2ccc(Cl)cc2)C1 (configuration not stated)	VHR inh abs 50
O=C(N[C@H]1CC[C@@H](CCNC(=O)C2CC2)O[C@@H]1CO)c1ccncc1	none (no result: PrPC TRFRET, VHR inh abs)
Cc1c(C(=O)N2CCCC2)oc2ccc(Br)cc12	VHR inh abs 53
Cc1cc(NC(=O)CN2C(=O)NC3(CCCCC3)C2=O)no1	none
CCNC(=O)NC(=O)CSc1cccc(C(F)(F)F)c1	none
O=S(=O)(c1ccc(F)cc1)N1CCN(Cc2nnc(-c3ccccc3)o2)CC1	none (no result: VHR inh abs)
CNS(=O)(=O)c1cc(Cl)ccc1Sc1ccccc1C(=O)O	none
O=C(c1ccccc1C(=O)N1CCN(c2ccccc2F)CC1)N1CCN(c2ccccc2F)CC1	none (no result: TcdB inh)
CCCNC(=O)C[C@H]1CC[C@H]2[C@@H](COC[C@H](O)CN2C(=O)Nc2ccccc2OC)O1	none (no result: PrPC TRFRET, VHR inh abs)
Cc1cccc(NC(=O)CSc2nc3[nH]ncc3c(=O)n2-c2ccccc2)c1	none (no result: TcdB inh, PrPC TRFRET)
CCOc1ccc(CCNC(=O)Cn2ccc3cc(S(=O)(=O)N4CCCC4)ccc32)cc1	VHR inh abs 52.7
COc1ccc(C(c2c(O)ccc3ccccc23)N2CCOCC2)c(OC)c1 (configuration not stated)	PrPC TRFRET 61 (no result: TcdB inh)
Cc1ccc(C)c(OCC(=O)Nc2cc(C(=O)O)cc(C(=O)O)c2)c1	VHR inh abs 53.3
Clc1cccc(-c2ccc3ncnc(NCc4cccs4)c3c2)c1	TcdB inh 11 (no result: VHR inh abs)
C[C@@H]1CN([C@H](C)CO)C(=O)c2cccc(NS(=O)(=O)c3cn(C)cn3)c2O[C@@H]1CN(C)C(=O)Nc1ccc(C(F)(F)F)cc1	none (no result: PrPC TRFRET, VHR inh abs)
Cn1c(=O)c2c(nc(N3CCOCC3)n2CCSc2ncccn2)n(C)c1=O	TcdB inh 17
CC[n+]1ccc(/C=C/c2ccc(N(C)C)cc2)c2ccccc21	TcdB inh 15
COCCCNC(=O)c1cc2cc(Br)ccc2oc1=O	none
COc1ccc2c3c([nH]c2c1)[C@@H](CO)N(C(=O)c1cccnc1)CC31CN(C(=O)c2cccnc2)C1	none (no result: PrPC TRFRET, VHR inh abs)
CN(C)CC(=O)N1[C@H](CO)[C@H](c2ccccc2)C12CN(C(=O)c1cccc(F)c1)C2	none (no result: PrPC TRFRET, VHR inh abs)
O=C(Nc1cc(F)ccc1F)N[C@H]1CC[C@H](CCn2cc(C3CCCC3)nn2)O[C@H]1CO	none (no result: PrPC TRFRET, VHR inh abs)
COc1ccc(CCNc2cc(C)nc3c(-c4ccccc4)cnn23)cc1OC	none
O=C(NC1CC2CCCC(C1)N2Cc1ccccc1)c1cccc(Cl)c1 (configuration not stated)	none
O=C(NCc1ccccn1)c1ccc(OC2CCN(Cc3ccc(F)cc3F)CC2)cc1	none
O=C(CSc1cccc(C(F)(F)F)c1)NC(=O)c1ccccc1	VHR inh abs 51
CCOC(=O)c1c(S(=O)(=O)NCCc2ccco2)c(C)n(C)c1C	none
O=C(c1ccccc1F)N1CCN(c2ccc([N+](=O)[O-])c3ncccc23)CC1	none (no result: TcdB inh)
O=C(c1ccco1)N1CCN(c2cc(C(F)(F)F)nc3ncnn23)CC1	VHR inh abs 52 (no result: TcdB inh)
CC(C)C#Cc1ccc2c(c1)O[C@H](CN(C)C(=O)Nc1ccccc1)[C@H](C)CN([C@@H](C)CO)S2(=O)=O	none (no result: PrPC TRFRET, VHR inh abs)
COc1cccc(/C(O)=C2/C(=O)C(=O)N(CCN3CCOCC3)C2c2cccs2)c1 (configuration not stated)	VHR inh abs 53 (no result: TcdB inh)
COc1ccc(NC(=O)Nc2ccc3c(c2)C(=O)N([C@H](C)CO)C[C@H](C)[C@@H](CN(C)C(=O)Nc2ccc(C(F)(F)F)cc2)OCCCC[C@H](C)O3)cc1	none (no result: PrPC TRFRET, VHR inh abs)
CCCCNS(=O)(=O)c1ccc2nc(SCC(=O)c3ccc(C#N)cc3)[nH]c2c1	VHR inh abs 57 (no result: TcdB inh)
Cc1cccc(NC(=O)CCNS(=O)(=O)c2cccc3nonc23)c1C	none
CO[C@H]1CN(C)C(=O)c2cc(NS(=O)(=O)CC(F)(F)F)ccc2OC[C@@H](C)N(CCC(F)(F)F)C[C@H]1C	none (no result: PrPC TRFRET, VHR inh abs)
Cc1cccc(CN2CCN(c3ncccn3)CC2)c1	TcdB inh 13
COc1ccc(Cc2nnc(SCc3nc4ccccc4c(=O)[nH]3)o2)cc1	none
Cc1cccc(CN2CCN(c3ccccn3)CC2)c1	none (no result: TcdB inh, VHR inh abs)
C[C@@H]1CN([C@H](C)CO)C(=O)c2cc(NC(=O)Nc3ccccc3)ccc2O[C@@H](C)CCCCO[C@H]1CN(C)S(=O)(=O)c1ccc(Cl)cc1	none (no result: PrPC TRFRET, VHR inh abs)
Cc1ccn2c(=O)nc(SCc3cccc(C(F)(F)F)c3)nc2c1	none
O=C(COc1ccc(Cl)cc1)Nc1ccccc1Cl	VHR inh abs 54
CCCC#Cc1cnc2c(c1)C(=O)N([C@H](C)CO)C[C@H](C)[C@H](CN(C)C(=O)C1CCOCC1)O2	none (no result: PrPC TRFRET, VHR inh abs)
Cc1ccc2nc(/C(C#N)=C\c3ccc([N+](=O)[O-])o3)[nH]c2c1	none (no result: TcdB inh)
COc1ccc(S(=O)(=O)Cc2ccc(C(=O)N3CCC4(CC3)OCCO4)o2)cc1	none (no result: TcdB inh)
CCCOc1ccc(C(=O)Nc2ccc(S(=O)(=O)Nc3cc(C)nc(C)n3)cc2)cc1	VHR inh abs 52
COc1cc(C(CC(=O)Nc2ncccc2C)N2Cc3ccccc3C2=O)cc(OC)c1OC (configuration not stated)	VHR inh abs 53
CCC(=O)N1C[C@H](C)[C@@H](OC)CN(C)C(=O)c2cc(NC(=O)c3ccc(F)cc3)ccc2OC[C@H]1C	none (no result: PrPC TRFRET, VHR inh abs)
CCOc1ccc(/C=N/n2nnnc2N)cc1O	TcdB inh 19
CNC(=O)CSc1nc(-c2ccccc2)c(-c2ccccc2)o1	none
NC(=O)[C@@H]1CCCNc2c(I)cc([N+](=O)[O-])cc2C(=O)N[C@@H](CCCN=C(N)N)C(=O)N[C@@H](CCCN=C(N)N)C(=O)N1	none (no result: TcdB inh, PrPC TRFRET)
CCCC(=O)Nc1ccc2c(c1)OC[C@@H](C)N(C(=O)CC1CC1)C[C@H](C)[C@H](OC)CN(C)C2=O	none (no result: PrPC TRFRET, VHR inh abs)
CCOC(=O)c1c(S(=O)(=O)N2CCN(Cc3ccccc3)CC2)c(C)n(C)c1C	none
O=C(Nc1ccc2c(c1)OCO2)N[C@@H]1CC[C@@H](CCNC(=O)C2CC2)O[C@H]1CO	none (no result: PrPC TRFRET, VHR inh abs)
